# Screening data: PubChem, National Center for Advancing Translational Sciences (NCATS)
# PLK1 PBD inh: qHTS for Inhibitors of PLK1-PDB (polo-like kinase 1 - polo-box domain): Primary Screen | Serine/threonine-protein kinase PLK1 (Homo sapiens), P53350 | Plk1 PBD binding of FITC phosphopeptide, fluorescence polarization | Potency, µM, inactives show max response, negative = inhibition, usual class: inhibitors | 360,000 tested, 2.8% active | AID 720504, 2013; also: series mostly up to about 57 µM; % is scaled to controls: 0 for no effect and ±100 for the full control effect; nearly all actives have a fitted effect of over 65% in size
# G9a inh: qHTS Assay for Inhibitors of Histone Lysine Methyltransferase G9a; Histone-lysine N-methyltransferase EHMT2 (Homo sapiens), Q96KQ7; G9a H3K9 monomethylation, AlphaScreen, 2 h; Potency, µM (top dose mostly 102 µM), for inactives: top-dose activity, negative = inhibition, most hits filed as inhibitors; 350,000 tested, 8.8% active; AID 504332, 2011; also: % is scaled to controls: 0 for no effect and ±100 for the full control effect; nearly all actives have a fitted effect of over 75% in size
# Target sequence (Q96KQ7 913-1193 limits assumed): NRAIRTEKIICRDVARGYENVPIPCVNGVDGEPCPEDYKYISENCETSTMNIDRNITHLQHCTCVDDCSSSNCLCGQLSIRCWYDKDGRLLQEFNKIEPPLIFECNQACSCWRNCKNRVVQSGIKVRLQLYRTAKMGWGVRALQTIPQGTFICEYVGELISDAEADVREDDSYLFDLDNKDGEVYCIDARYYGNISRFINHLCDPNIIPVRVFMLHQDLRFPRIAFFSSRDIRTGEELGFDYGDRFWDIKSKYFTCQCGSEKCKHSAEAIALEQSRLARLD
#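 Enzyme 20 nM + cpd, 15 min RT; add b-H3K9 pep 500 nM / SAM 20 uM; 2 h RT; anti-H3K9me1 Ab 0.5 ug/mL + SA donor / anti-rabbit acceptor beads 20 ug/mL each, 10 min; AlphaScreen read.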
# BAZ2B inh: qHTS Assay for Inhibitors of BAZ2B; AID 504333, 2011; AlphaScreen BAZ2B-H3K14Ac peptide displacement; Potency, µM (doses to about 114 µM), for inactives: at the highest dose activity change, negative = inhibition, actives largely listed as inhibitors; 360,000 tested, 4.4% active; also: % is scaled to controls: 0 for no effect and ±100 for the full control effect; nearly all actives have a fitted effect of over 60% in size
#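 AlphaScreen displacement of biotin-H3(5-23)K14Ac peptide (50 nM final) from BAZ2B (50 nM final) in PBS pH 7.4, 0.01% Tween-20; complex preformed 30 min RT, then compounds (top 110 uM) 30 min RT, beads 20 min dark.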
# JMJD2A Tudor inh: qHTS Assay for Inhibitors of JMJD2A-Tudor Domain. Lysine-specific demethylase 4A (Homo sapiens), O75164. AlphaScreen JMJD2A-Tudor / H3K4me3 peptide binding. Potency, µM (doses to about 114 µM), without a hit: top-dose activity change, negative = inhibition, hits mostly inhibitors. 390,000 tested, 4.4% active. AID 504339, 2011; also: % is scaled to controls: 0 for no effect and ±100 for the full control effect; nearly all actives have a fitted effect of over 50% in size
# VDR inhibitor: Inhibitors of the vitamin D receptor (VDR): qHTS; Vitamin D3 receptor (Homo sapiens), P11473; VDR-SRC2-3 peptide fluorescence polarization, 2 h; Potency, µM, inactives show max response, negative = inhibition, most hits filed as inhibitors; 400,000 tested, 0.93% active; also: % is scaled to controls: 0 for no effect and ±100 for the full control effect
# Target sequence (P11473 whole entry, looked up): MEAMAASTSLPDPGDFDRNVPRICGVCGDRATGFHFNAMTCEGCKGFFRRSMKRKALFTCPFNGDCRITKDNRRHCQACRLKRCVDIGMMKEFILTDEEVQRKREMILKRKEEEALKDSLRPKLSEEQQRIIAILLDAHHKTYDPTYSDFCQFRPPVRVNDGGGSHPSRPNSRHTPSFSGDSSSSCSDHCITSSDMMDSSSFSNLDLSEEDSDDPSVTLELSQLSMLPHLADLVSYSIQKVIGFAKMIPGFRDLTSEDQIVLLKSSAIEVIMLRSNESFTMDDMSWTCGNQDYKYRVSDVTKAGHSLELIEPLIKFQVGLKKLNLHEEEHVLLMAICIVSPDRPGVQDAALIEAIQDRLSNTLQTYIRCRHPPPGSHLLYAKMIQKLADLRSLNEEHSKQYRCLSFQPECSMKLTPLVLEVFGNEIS
#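 VDR–SRC2-3 interaction, FP format. Cmpds 23 nl via pintool, brief spin, 2 h ambient incubation.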
# HP1b chromo inh: HTS for Inhibitors of HP1-beta Chromodomain Interactions with Methylated Histone Tails | Chromobox protein homolog 1 (Homo sapiens), P83916 | AlphaScreen HP1-beta / biotin-H3K9me3 peptide binding | AID 540317, 2011 | 390,000 tested, 0.56% active | Potency, µM (doses to about 114 µM), without a hit: top-dose activity change, negative = inhibition, usual class: inhibitors; also: nearly all actives have a fitted effect of over 70% in size
#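 HP1-beta protein (50 nM final) preincubated 30 min at room temperature with biotinylated H3(1-18)K9me3 peptide (50 nM) in PBS pH 7.4, 0.01% Tween-20, then compound added for 30 min. AlphaScreen streptavidin donor/nickel chelate acceptor beads (10 ug/mL final), 30 min dark, luminescence read.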
# The depositor's hits bear a star; u = inconclusive; x = not tested or not shown; ! = not confirmed by another sample; [ ] = dose if it differs, or a comment. This is a sample that favours compounds with a hit; in the whole collection about 11% have one here. Calls follow the shape of the dose curve; as a rule, active = well fitted curve in the direction sought with a large enough effect; inconclusive = small, poorly fitted or top-dose-only effect, or another doubt; inactive = no such curve, though single readings can be large; an effect the other way counts as inactive or inconclusive. Potency is read from the fitted curve at half-maximal effect.
SMILES,PLK1 PBD inh,G9a inh,BAZ2B inh,JMJD2A Tudor inh,VDR inhibitor,HP1b chromo inh
CCOc1ccc(N2C(=O)CC(NCCc3ccc(S(N)(=O)=O)cc3)C2=O)cc1 (configuration not stated),-3%,25µM*,4%,-11%,1%,45%
CC(C)=Cc1oc2ccc([N+](=O)[O-])cc2c1N1CC(C)OC(C)C1 (configuration not stated),-3%,14µM*,63µM*,-12%,-25%,u
COc1cccc2sc(N(CCCN(C)C)C(=O)c3sc4ccccc4c3Cl)nc12,-5%,u,u,u,-12%,-15%
Cc1cccc(-c2c(NC(=O)c3ccco3)oc3c(C)cccc3c2=O)c1,-22%,38%,-11%,-17%,-13%,38%
CCN(C(=O)CCN1C(=O)/C(=C/c2ccccc2)SC1=S)C1CCS(=O)(=O)C1 (configuration not stated),-18%,6%,-35%,-30%,-7%,16%
COc1ccc(OCC(=O)N/N=C/c2cccc3cccnc23)cc1,-1%,x,x,79µM*,11%,19%
Cc1ccccc1OCC(=O)NN1Cc2ccccc2C1=N,27µM*,-37%,-17%,0%[11.4 µM],-11%,1%
N#C/C(=C\c1ccc(Cl)cc1)c1nc(-c2cc3c(ccc4ccccc43)oc2=O)cs1,x,-2%[59 µM],1%,-9%,-4%,37%
COC(=O)c1ccc(NC(=O)C2C3C=CC(C3)C2C(=O)O)cc1 (configuration not stated),-14%,8%,3%,0%,-13%,21%
COc1ccc(S(=O)(=O)N2CCC(C(=O)Nc3ccc(Oc4ccccc4)cc3)CC2)cc1,x,-1%[59 µM],0%,-3%,-3%,63%
Cc1ccc(S(=O)(=O)CCC(=O)Nc2ccc3c(c2)OCO3)cc1,-2%,18%[12.7 µM],4%,-8%,-3%,7%
CC(C)(C)c1ccc(OCCC(=O)Nc2cccc(S(=O)(=O)N3CCCC3)c2)cc1,2%,3.5µM*,4%,-15%,0%,17%
COCCn1c(=NC(=O)c2cc(Cl)sc2Cl)sc2cc(S(N)(=O)=O)ccc21,-5%,28µM*,-8%,-7%,0%,16%
COc1cccc(-c2nnc(N)o2)c1,-13%,1%,-2%,-6%,-7%,21%
Oc1ccccc1/C=N/n1cnn(Cc2ccccc2Cl)c1=S,4.7µM*,3.5µM*,-20%,18µM*,u,2%
OCC[C@H]1C[C@H](O)[C@@H](O)[C@@]2(CCCc3ccccc3O2)O1,-11%,22%[2.33 µM],9%,5%,-4%,55%
COc1cc(/C=N/Nc2ccc(Cl)c(C(=O)O)c2)ccc1OC(=O)c1ccc(F)cc1,u,u,u,u,-2%,7%
Cc1ccc(S(=O)(=O)c2nc(-c3ccco3)oc2SCC(C)C)cc1,x,u,-1%,-1%,-5%,41%
CCN(CC)CCCNC(=O)CN1C(=O)CCn2nc(-c3cn(C)c4ccccc34)cc21,x,-2%[59 µM],-15%,-18%,6%,21%[57 µM]
OC(CN1CCN(Cc2ccc3c(c2)OCO3)CC1)c1c[nH]c2ccccc12 (configuration not stated),-9%,16%[0.501 µM],0%,-25%,-15%,2%
N#Cc1ccccc1NC(=S)NC(=O)c1cccs1,8.4µM*,11µM*,-13%,-25%,-20%,-7%[57 µM]
CC(=O)c1ccc(N2CCN(C(=O)c3ccco3)CC2)c(F)c1,19µM*,u,-5%,-30%[11.4 µM],6%,-4%
Cc1cccc(-n2c(CNC(=O)c3cccc(F)c3)nnc2SCC(=O)Nc2ccccc2F)c1,x,-24%[59 µM],-16%,-16%,-2%,16%
O=C(COC(=O)c1ccc(O)cc1)Nc1cccc(S(=O)(=O)NC2=NCCCCC2)c1,-4%,x,-6%,-10%,1%,1%
COc1cc(C(c2oc(CO)cc(=O)c2O)c2oc(CO)cc(=O)c2O)cc(OC)c1OC,-10%,11µM*,50µM*,u,-9%,55%
SMILES,PLK1 PBD inh,G9a inh,BAZ2B inh,JMJD2A Tudor inh,VDR inhibitor,HP1b chromo inh
COc1cccc(CNC(=O)CCNC(=O)c2ccc(Br)o2)c1,13µM*,-4%[59 µM],-11%,u,u,-1%
COc1ccccc1N1CCN(CC(=O)c2ccc(F)cc2)CC1,-8%,x,56µM*,14µM*,-22%,u
COc1cc(/C=C(\C#N)C(=O)Nc2ccccc2C(=O)O)cc(Cl)c1OC,21µM*,-46%,-13%,-20%,u,1%
N#C/C(=C/c1ccncc1)c1nc2ccccc2c(=O)[nH]1,-17%,45µM*,-35%,-9%,-26%,26%
O=C(NCC(F)(F)F)c1csc([C@@H]2O[C@H](CO)[C@H](O)[C@H](O)[C@H]2O)n1,-3%,x,x,x,x,x
CN1CCc2cccc3c2[C@@H]1Cc1ccc(O)c(O)c1-3,u,2µM*,35µM*,13µM*,32µM*!,u
CCCCC[C@H](O)/C=C/[C@H]1[C@H](O)CC(O)[C@@H]1C/C=C\CCCC(=O)O (some centres not stated),x,38%[59 µM],x,x,5%,x
CCN(CC)c1ccc(NC(=O)c2cccnc2)cc1,1%,10µM*,u,-25%,17%,9%
CC(C)(C)NC(=O)CN(C(=O)c1snc(C(=O)NC2CCCCC2)c1N)c1ccc(F)cc1,-12%,21%,3%,-7%,11%,120%
COc1cccc(C(=O)Oc2ccc(/C=N/Nc3ccc(C(=O)O)cc3)cc2OC)c1,u,x,50µM*,u,-6%,-6%
O=c1[nH]cnc2cc(Cl)ccc12,-15%,50µM*,1%,8%[11.4 µM],-15%,57%
CC1CCc2c(sc(NC(=O)c3cccn3C)c2C(N)=O)C1 (configuration not stated),-4%,x,x,-36%,-10%,9%[57 µM]
CCOc1ccc(NC(=S)NC(C)c2cccs2)cc1 (configuration not stated),2%,7%[59 µM],-25%,-10%,-10%,19%
N#Cc1ccc(C(=O)OCC(=O)NC2CCCC2)cc1,-1%,45µM*,5%,-3%,5%,32%
O=C(COc1ccccc1)NNC(=S)NC(=O)c1ccc(Cl)cc1Cl,-22%,1.4µM*,-2%,-22%,-2%,0%
CCCc1cc(=O)[nH]c(SCC(=O)N(Cc2ccccc2)C(C)C)n1,-4%,1µM*,u,3%,8%,25%
Cc1ccc(NC(=S)Nc2ccccn2)c(C)c1,u,u,-34%,-17%,0%,15%
Cc1sc(N)nc1C12CC3CC(CC(C3)C1)C2,1%,45µM*,u,-26%,0%,u
COC(=O)c1c(NC(=S)NNC(=O)c2ccc(Cl)s2)sc(C(=O)N(C)C)c1C,-14%,28µM*,-17%,-19%,4%,-6%
O=C(O)Cc1sc(NC2CCCCC2)nc1-c1ccc(Cl)cc1,-12%,40µM*,u,-26%,-6%,-1%
